Bioassay records deposited in PubChem BioAssay by several laboratories.
Only some compounds are listed: those with a hit (about 2.5% of all), similar ones and a draw of the others.
F508del corr – F508del CFTR correction, initial screen, CFBE line, single point; activity (quench increase), % at 7.58 µM; 350,000 tested, 0.36% active; CFBE cells, YFP halide quenching; stimulated with forskolin plus potentiator P3; % fluorescence drop versus neutral controls; AID 720511, 2013;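 active = mean added fluorescence quench of at least 8% versus neutral control, with both replicates also reaching 8%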;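 note: cells transiently co-express mutant CFTR-F508del with the halide-sensitive YFP; corrector assay measuring rescue of mutant channel to the surface after 24 h compound exposure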
EWS-Fli inh – EWS/Fli-driven NR0B1 reporter inhibitors, primary screen, A673 cells, NR0B1 luciferase, luminescence, MLPCN library; viability-normalised; inhibition, % at 12.6 µM; 350,000 tested, 0.67% active;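 active = mean inhibition of at least 50% after viability correction, with every replicate also passing that limit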;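 note: firefly luciferase signal divided by Alamar Blue viability fluorescence both relative to DMSO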
PAX8 reporter – inhibitors of PAX8-driven TPO luciferase reporter, primary screen, RMG-I cells, single concentration | SteadyGlo, 24 h | inhibition, % at 12.6 µM | 360,000 tested, 1.2% active | AID 652154, 2013;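 active = mean replicate inhibition at least 60% with every replicate also reaching 60%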;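 note: luciferase light reporting Pax8 driven TPO promoter activity; plate controls were median of neutral control wells for no effect and mitoxantrone controls for full effect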
GAA850 FXN act – FXN promoter activators, primary screen, cell-based, luciferase luminescence, HEK293 lucGAA850; HEK293 lucGAA850 FXN promoter luciferase reporter, 24 h; percent of 10 µM SAHA response; activation, % at 6 µM; 360,000 tested, 0.56% active;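 active = activation above the average of all compounds screened plus 3 SD, cutoff fixed separately per campaign, cut at about 7.5% in these data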;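 note: 0% = DMSO wells and 100% = 10 µM SAHA wells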
HIV Env fusion – inhibitors of HIV-1 Env-driven cell-cell fusion, primary screen, HeLa-JRFL effector, CEM21 target cells, luciferase | inhibition, % at 12.3 µM | 360,000 tested, 1.1% active | AID 651610, 2012;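 active = mean replicate inhibition score of at least 50 and every replicate individually at or above 50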;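 note: 0% = plate neutral controls and 100% = maraviroc near 300 nM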
* = called active by the depositor; i = inactive; . = not tested or not shown; ! = a repeat was not active; [ ] = dose if it differs, or a comment.

SMILES | F508del corr | EWS-Fli inh | PAX8 reporter | GAA850 FXN act | HIV Env fusion
COc1ccc(-n2nnnc2C(CCc2ccccc2)N2CCC(n3c(=O)[nH]c4ccccc43)CC2)cc1 (stereo unspecified) | 2 | 4 | 104* | . | 14
CCn1nc(/C=C/c2ccccc2)nc2c(=O)n(C)c(=O)nc1-2 | -4 | 28 | 94* | -15 | 27
CCC(=NCCc1c[nH]c2ccccc12)c1c(O)n(-c2ccc(C)cc2)c(=O)[nH]c1=O | . | 5 | 4 | 3 | 8
O=c1[nH]c2ccccc2n1C1CCN(C(c2ccnc3ccccc23)c2nnnn2-c2ccc3c(c2)OCCO3)CC1 (stereo unspecified) | -1 | 1 | 77* | . | 21
O=C(NN=Cc1ccc(N(CCCl)CCCl)cc1Cl)c1cccnc1 | 0 | 24 | -19 | -10 | 56*
O=c1[nH]c2ccccc2n1C1CCN(C(CCc2ccccc2)c2nnnn2-c2ccc3c(c2)OCCO3)CC1 (stereo unspecified) | -1 | 41 | 106* | . | 38
CCOC(=O)c1cncn1[C@@H](C)c1ccccc1 | 8.9* | 1 | 5 | 0 | -27
O=C(Cc1ccccn1)N1CCCCN2[C@@H](CO)[C@H](c3ccc(-c4ccc(F)cc4)cc3)[C@@H]2C1 | -5 | -2 | -1 | . | .
C[C@H]1CCCC(=O)CCC/C=C/c2cc(O)cc(O)c2C(=O)O1 | -3 | 10 | 26 | -3 | 13
CC(=NCc1ccc2c(c1)OCO2)c1c(O)n(C)c(=O)n(C)c1=O | . | . | 12 | -2 | -43
COc1ccc(OC(=O)N(C)C[C@@H]2OCc3ccccc3-c3c(n(C)c4ccccc34)C(=O)N([C@H](C)CO)C[C@H]2C)cc1 | 2 | . | 3 | . | .
COC(=O)[C@H]1[C@H](CO)[C@H]2Cn3c(ccc(-c4ccccc4F)c3=O)[C@@H]1N2C(C)=O | -1 | -3 | 7 | . | .
Cc1ccccc1-c1ccc([C@@H]2[C@H](CO)N3CCCCN(C(=O)Cc4ccccn4)C[C@@H]23)cc1 | 0 | -11 | -32 | . | .
O=C(Cc1cccnc1)N1CCCCN2[C@H](CO)[C@@H](c3ccc(C#CC4CC4)cc3)[C@@H]2C1 | -2 | 7 | 2 | . | .
CCN1[C@@H]2Cn3c(ccc(-c4ccc(OC)cc4)c3=O)[C@H]1[C@@H](C(=O)OC)[C@@H]2CO | . | 3 | . | . | .
CCCN1[C@@H]2Cn3c(ccc(-c4ccccc4)c3=O)[C@H]1[C@@H](C(=O)OC)[C@@H]2CO | 1 | 0 | -1 | . | .
COc1ccc(CN2C(=O)NC(=O)/C(=C\c3ccco3)C2=O)cc1 | 1 | 7 | 14 | 1 | -7
CCC(=NCCOc1ccc(Cl)cc1)c1c(O)n(C)c(=O)n(C)c1=O | . | . | 12 | -1 | 50*
N#Cc1cccc(-c2ccc([C@@H]3[C@@H](CO)N4CCCCN(C(=O)Cc5ccncc5)C[C@H]34)cc2)c1 | 2 | . | 10 | . | .
CC(C)c1ccc(N2C(=O)NC(=O)/C(=C\C=C\c3ccco3)C2=O)cc1 | -5 | 74* | -2 | . | -213
Cc1cccc(C)c1-n1nnnc1C(CCc1ccccc1)N1CCC(n2c(=O)[nH]c3ccccc32)CC1 (stereo unspecified) | -1 | 37 | -18 | . | 27
CCC(=NCCc1c[nH]c2ccccc12)c1c(O)n(C)c(=O)n(C)c1=O | . | . | . | -1 | 81*
COc1ccc(-c2ccc([C@@H]3[C@@H](CO)N4CCCCN(C(=O)Cc5ccccc5)C[C@H]34)cc2)cc1 | 0 | . | 119* | . | .
CCC(=NCc1ccc2c(c1)OCO2)c1c(O)n(C)c(=O)n(C)c1=O | . | . | 18 | 2 | 77*
CCn1nc(-c2cccs2)nc2c(=O)n(C)c(=O)nc1-2 | . | . | . | -14 | .
O=C(Cc1ccccn1)N1CCCCN2[C@@H](CO)[C@@H](c3ccc(-c4ccc(F)cc4)cc3)[C@@H]2C1 | 4 | 6 | 89* | . | .
O=C1NC(=O)N(Cc2ccccc2)C(=O)/C1=C/C=C/c1ccco1 | -5 | 65* | 27 | 5 | i
CC=Cc1ccc2n(c1=O)C[C@@H]1[C@@H](CO)[C@H](C(=O)OC)[C@H]2N1CC1CCOCC1 (mixture of isomers) | . | -13 | -1 | . | -7[16.7 µM]
C[C@H]1CCC/C=C/[C@@H]2C[C@H](O)C[C@H]2[C@H](O)/C=C/C(=O)O1 | 16*! | 54* | 110* | -9 | 94*!
